Screens from PubChem BioAssay.
KLF5 inhibitor = kruppel-like factor 5 inhibition | 290,000 compounds, 0.23% hits | DLD-1 KLF5 promoter-luciferase reporter, luminescence | inhibition, % at 5 µM | AID 1700;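 active means inhibition above a per-plate limit of that plate's mean compound inhibition plus 3 SD, cut at about 60% in these data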;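 further: 0% = DMSO wells and 100% = LY294002 at 200 µM; higher means less KLF5 promoter-driven luciferase light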
aSyn UTR inh = MLPCN primary screen, SNCA 5' untranslated region; inhibition, % (tested at 7.5 µM); alpha-synuclein 5'UTR reporter, inhibitor activity; 300,000 compounds, 0.82% hits; AID 1813; in the data active means inhibition above about 60%;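 further: H4 neuroglioblastoma cells stably carrying SNCA 5'UTR luciferase fusion; 0% = DMSO wells and 100% = positive control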
BaF3 tox = counter-screen for JAK2V617F inhibitors: parental Ba/F3 viability inhibitors. CellTiter-Glo ATP luminescence. inhibition, % at 5.6 µM. 220,000 compounds, 1.1% hits. AID 1486;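 active means inhibition above a per-campaign cutoff, the mean inhibition of all tested compounds plus 3 SD, cut at about 27% in these data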;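 further: 0% = DMSO wells and 100% = JAK Inhibitor I control wells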
IEC-6 tox-1 = kills IEC-6 intestinal cells in KLF5 counter-screen | 290,000 compounds, 0.78% hits | AID 1825 | inhibition, % at 5 µM | IEC-6 cytotoxicity, luminescence viability;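 further: 0% = plate median of test compound wells and 100% = cytotoxic reference compound wells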
APP transl inh = APP translation inhibition; SH-SY5Y APP 5'UTR-luciferase reporter, luminescence; inhibition, % at 2 µM; 190,000 compounds, 0.82% hits;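 active means inhibition above a set limit, derived from the sample mean plus 3 SD, cut at about 45% in these data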
Ba/F3 V617F tox = lowers viability of Ba/F3 cells expressing EpoR and JAK2V617F. ATP luminescence. inhibition, % at 5.6 µM. 220,000 compounds, 1.1% hits. AID 1446;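 active means inhibition above the campaign mean plus 3 SD over all tested compounds, cut at about 24% in these data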;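 further: cytokine-independent growth of Ba/F3 cells driven by EpoR plus mutant JAK2; 0% = DMSO-treated cells and 100% = JAK inhibitor I control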
KLF5 confirm = confirmation of KLF5 inhibitors; inhibition, % at 4 µM; 610 compounds, 79% hits; DLD-1 KLF5 promoter firefly luciferase reporter, luminescence; shares compounds with KLF5 inhibitor;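 active means inhibition above a set limit taken from the earlier primary screen, cut at about 63% in these data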;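 further: 0% = DMSO wells and 100% = LY294002 at 200 µM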
IEC-6 tox-2 = rat IEC-6 cytotoxicity, KLF5 inhibitor counter-screen; 610 compounds, 56% hits; inhibition, % at 4 µM; AID 1905; IEC-6 rat intestinal cells, viability luminescence; shares compounds with KLF5 inhibitor; in the data active means inhibition above about 23%;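 further: cells exposed to compounds for 48 hours before viability read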
IEC-6 tox confirm = IEC-6 cytotoxicity, confirmation assay; AID 1907; inhibition, % at 5 µM; shares compounds with IEC-6 tox-1; 1,900 compounds, 63% hits; IEC-6 rat intestinal epithelial viability, luminescence;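 further: 0% = vehicle and 100% = reference cytotoxic drug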
* hit, by the source's call. The list is not random: actives were taken first. Their share in the collection is about 2.2%. Unless noted, no stated cut-off is given here; in the data, active means inhibition above about 22%; inactive means the rest.

What do the screens show for `CCCSc1ccc2nc(NC(=O)OC)[nH]c2c1`?
KLF5 inhibitor: 76*; aSyn UTR inh: 18; BaF3 tox: 76*; IEC-6 tox-1: 80*; APP transl inh: 92*; Ba/F3 V617F tox: 78*; KLF5 confirm: 48; IEC-6 tox-2: 61*; IEC-6 tox confirm: 56*

What do the screens show for `Cc1nc(N)nc(N)c1/C=C/C(C)(C)c1ccc(Cl)cc1`?
KLF5 inhibitor: 83*; aSyn UTR inh: 125*; BaF3 tox: 103*; IEC-6 tox-1: 86*; APP transl inh: 70*; Ba/F3 V617F tox: 98*; KLF5 confirm: 84*; IEC-6 tox-2: 76*; IEC-6 tox confirm: 77*

How did CN(C(=O)Nc1ccccc1)C1CCCc2ccccc21 (configuration not stated) do in these assays?
KLF5 inhibitor: -29; aSyn UTR inh: -2; IEC-6 tox-1: -1

What do the screens show for `CCCC(=O)NC(c1ccc(N(C)C)cc1)c1ccc2cccnc2c1O` (configuration not stated)?
KLF5 inhibitor: 82*; aSyn UTR inh: 62; IEC-6 tox-1: 63*; KLF5 confirm: 88*; IEC-6 tox-2: 76*; IEC-6 tox confirm: 81*

What do the screens show for `COc1ccc2c(c1)sc1nc(-c3ccccc3)cn12`?
KLF5 inhibitor: 72*; aSyn UTR inh: 105*; BaF3 tox: 69*; IEC-6 tox-1: 76*; APP transl inh: 86*; Ba/F3 V617F tox: 70*; KLF5 confirm: 103*; IEC-6 tox-2: 70*; IEC-6 tox confirm: 55*

Results for COc1cc(C2=NOC(C(=O)NCc3ccc(F)cc3)C2)cc(OC)c1OC (configuration not stated) ?
KLF5 inhibitor: 73*; aSyn UTR inh: 77*; BaF3 tox: 78*; IEC-6 tox-1: 86*; APP transl inh: 95*; Ba/F3 V617F tox: 79*; KLF5 confirm: 85*; IEC-6 tox-2: 65*; IEC-6 tox confirm: 55*

Results for CC1=CN2C(=NC(=O)CC2(C)C(=O)N(CC(=O)NC2CCCC2)Cc2ccc(Cl)cc2)C=C1 (configuration not stated) ?
KLF5 inhibitor: -12; aSyn UTR inh: 8; IEC-6 tox-1: 0

Results for Cc1ccc(CSc2ncnc3ccccc23)cc1 ?
KLF5 inhibitor: -2; aSyn UTR inh: -30; BaF3 tox: 3; IEC-6 tox-1: -1; APP transl inh: -21; Ba/F3 V617F tox: 4

How did O=C(O)CSc1c2c(nc3cc(C(=O)Nc4ccc(F)c(Cl)c4)ccc13)CCCC2 do in these assays?
KLF5 inhibitor: -13; aSyn UTR inh: 13; IEC-6 tox-1: 0

What do the screens show for `Cc1ccc(C)c(NC(=O)CSc2ncnc3nc[nH]c23)c1`?
KLF5 inhibitor: -23; aSyn UTR inh: 23; BaF3 tox: 5; IEC-6 tox-1: 1; APP transl inh: -12; Ba/F3 V617F tox: 3

How did O=C(CNC(=O)N1CC(=O)Nc2ccccc21)Nc1cc(Cl)ccc1Cl do in these assays?
KLF5 inhibitor: 1; aSyn UTR inh: 1; IEC-6 tox-1: 7

What do the screens show for `COc1cc(SC)ccc1C(=O)Nc1nc2ccccc2[nH]1`?
KLF5 inhibitor: 100*; aSyn UTR inh: 131*; IEC-6 tox-1: 77*; KLF5 confirm: 98*; IEC-6 tox-2: 44*; IEC-6 tox confirm: 59*

Results for Fc1ccc(-c2nnc(NC3=NCCCCC3)o2)cc1 ?
KLF5 inhibitor: 73*; aSyn UTR inh: 98*; BaF3 tox: 11; IEC-6 tox-1: 12; APP transl inh: -45; Ba/F3 V617F tox: 10; KLF5 confirm: 41; IEC-6 tox-2: 1

What do the screens show for `CCC1=Nc2cc(C(=O)NCc3cccnc3)ccc2Sc2ccc(C)cc21`?
KLF5 inhibitor: 29; aSyn UTR inh: 20; BaF3 tox: 44*; IEC-6 tox-1: 67*; Ba/F3 V617F tox: 72*; IEC-6 tox confirm: 56*
